Results reported in PubChem BioAssay (EPA / NIEHS).
Calls of active or inactive are those of the source. The calls were made as follows: active = hit-call score of the fitted dose curve at least 0.9, where 1 is the maximum; inactive = score below 0.9.

What follows are compounds tested against Cellular tumor antigen p53 (Homo sapiens) (UniProt P04637) (assay: ATG_p53_CIS: Attagene CIS-FACTORIAL HepG2 Assay for human p53 Transcription Factor (AID 2282994)). Conditions: HepG2 p53 cis-element reporter, Attagene mRNA; actives raise or lower the signal.
Description: ATG_CIS is a cell-based, multiplexed-readout assay that uses HepG2, a human liver cell line, with measurements taken at 24 hours after chemical dosing in a 24-well plate.ATG_p53_CIS is one of 52 assay component(s) measured or calculated from the ATG_CIS assay. It is designed to make measurements of mRNA induction, a form of inducible reporter, as detected with fluorescence intensity signals by Reverse transcription polymerase chain reaction (RT-PCR) and Capillary electrophoresis technology.Data from the assay component ATG_p53_CIS was analyzed into 1 assay endpoint. This assay endpoint, ATG_p53_CIS, was analyzed with bidirectional fitting relative to DMSO as the negative control and baseline of activity. Using a type of inducible reporter, measures of mRNA for gain or loss-of-signal activity can be used to understand the reporter gene at the transcription factor-level as they relate to the gene TP53. Furthermore, this assay endpoint can be referred to as a primary readout, because this assay has produced multiple assay endpoints where this one serves a reporter gene function. To generalize the intended target to other relatable targets, this assay endpoint is annotated to the dna binding intended target family, where the subfamily is tumor suppressor.
Human liver HepG2 cells are transiently transfected with multiple reporter transcription units (MRTUs) in 6-well plates using FuGene 6 reagent (Roche; 3 ml FuGene/1 mg DNA). The MRTU constructs are regulated by a cis-regulating element (promoter). […] A major difference between the CIS and TRANS system is that in CIS activities of endogenous TFs are measured, whereas the TRANS assay evaluates changes in activities of exogenous, chimeric NR-Gal4 proteins. […] At the end of 24 hour incubation, total RNA was isolated using TriZol reagent (Invitrogen). The isolated RNA is then reverse-transcribed using oligo(dT) primer and Mo-MLV reverse transcriptase (Invitrogen) with DNAse I (Ambion) treatment for 30 min. The one-tenth of the produced cDNA was amplified by PCR using Taq DNA polymerase (Invitrogen) and two reporter sequence-specific primers. The PCR products were fluorescently labeled by primer extension with 6-arboxyfluorescein (6-FAM) 5'-labeled reporter sequence-specific primer (2 min at 95 C, 20 s at 68 C and 10 min at 72 C) and these products were digested with 5U of HpaI (New England Biolabs) for 2h at 37 C. The fragments were purified using Qiaquick PCR columns (Qiagen), analyzed on an ABI 3130xL genetic analyzer (Applied Biosystems) with peak positions identified by using a set of X-rhodamine (ROX)-labeled MapMarker1000 molecular weight standards (BioVentures). The raw capillary electrophoresis data was processed using Attagraph software (Attagene).

Sequence of Cellular tumor antigen p53 (Homo sapiens) (P04637 whole entry, looked up): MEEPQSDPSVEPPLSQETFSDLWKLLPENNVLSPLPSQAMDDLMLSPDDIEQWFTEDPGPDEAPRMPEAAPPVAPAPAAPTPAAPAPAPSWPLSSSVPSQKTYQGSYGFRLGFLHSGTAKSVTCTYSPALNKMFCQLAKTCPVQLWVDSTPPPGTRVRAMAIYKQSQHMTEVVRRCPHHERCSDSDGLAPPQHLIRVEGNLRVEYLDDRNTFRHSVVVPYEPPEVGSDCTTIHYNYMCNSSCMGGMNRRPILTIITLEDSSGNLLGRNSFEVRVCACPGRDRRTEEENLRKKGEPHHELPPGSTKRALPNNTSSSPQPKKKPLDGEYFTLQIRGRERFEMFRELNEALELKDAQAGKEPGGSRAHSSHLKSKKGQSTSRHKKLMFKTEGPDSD

Compound	outcome	AC50
COP(=S)(OC)Oc1ccc(Sc2ccc(OP(=S)(OC)OC)cc2)cc1	inactive	–
CC(C#N)CCC#N (stereo not given)	inactive	–
O=C(Cc1ccccc1)c1ccccc1	inactive	–
C=C(C)C(=O)[O][Sn]([CH2]CCC)([CH2]CCC)[CH2]CCC	inactive	–
COC(=O)Cc1ccccc1	inactive	–
O=C(O)C(F)(F)C(F)(F)C(F)(F)C(F)(F)C(F)(F)C(F)(F)F	inactive	–
C=C(C)C#N	inactive	–
Cc1cc(=O)[nH]o1	inactive	–
CCCCOCCOC(C)=O	inactive	–
C=CC(=O)OCCCCCC(C)C	inactive	–
COc1cccc(C=O)c1	inactive	–
CCN1CCC2(CC1)COc1cc3c(cc12)N(C(=O)c1ccc(-c2ccc(-c4nnc(C)o4)cc2C)cc1)CC3	inactive	–
O=C1C2(Cl)C3(Cl)C4(Cl)C(Cl)(Cl)C5(Cl)C3(Cl)C1(Cl)C5(Cl)C24Cl (stereo not given)	inactive	–
NNC(=S)NN	inactive	–
C(=NC1CCCCC1)=NC1CCCCC1	inactive	–
Nc1cccc(Cl)c1	inactive	–
Oc1c(I)cc(I)cc1I	inactive	–
Cn1sc(Cl)cc1=O	inactive	–
Nc1ccc(N=Nc2ccc(-c3ccc(N=Nc4c(S(=O)(=O)O)cc5cc(S(=O)(=O)O)c(N=Nc6ccccc6)c(O)c5c4N)cc3)cc2)c(N)c1	inactive	–
Oc1cccc2cccnc12	inactive	–

Compound	outcome	AC50
Nc1cccc2ccccc12	inactive	–
Cl/C=C/Cl	inactive	–
C[C@H]1O[C@@H](O[C@H]2[C@@H](O)C[C@H](O[C@H]3[C@@H](O)C[C@H](O[C@H]4CC[C@@]5(C)[C@H](CC[C@@H]6[C@@H]5CC[C@]5(C)[C@@H](C7=CC(=O)OC7)CC[C@]65O)C4)O[C@@H]3C)O[C@@H]2C)C[C@H](O)[C@@H]1O	inactive	–
CNC(=O)O/N=C/C(C)(C)S(C)=O (stereo not given)	inactive	–
BrCCBr	inactive	–
CCC(C)(C)c1ccc(O)c(C(C)(C)CC)c1	inactive	–
CC(=O)C(Cl)C(=O)N(C)C (stereo not given)	–	178 µM (active)
COP(=S)(OC)Oc1cc(Cl)c(Cl)cc1Cl	inactive	–
C1CCC(NC2CCCCC2)CC1	inactive	–
ClC1=C(Cl)[C@]2(Cl)[C@@H]3[C@@H](Cl)[C@@H](Cl)C[C@@H]3[C@@]1(Cl)C2(Cl)Cl	inactive	–
CCC[CH2][Sn]([Cl])([Cl])[Cl]	inactive	–
COc1ccc(C=O)cc1OC	inactive	–
CC12CC1(C)C(=O)N(c1cc(Cl)cc(Cl)c1)C2=O (stereo not given)	inactive	–
COc1cc(OC)nc(NC(=O)NS(=O)(=O)c2ncccc2C(=O)N(C)C)n1	inactive	–
c1ccc(N=NNc2ccccc2)cc1	inactive	–
CC(C)(C)c1cc(O)ccc1O	inactive	–
Nc1ccc(-c2ccc(N)c(Cl)c2)cc1Cl	inactive	–
N#CCCO	inactive	–
CCC(=O)C(CC(C)N(C)C)(c1ccccc1)c1ccccc1 (stereo not given)	–	48.9 µM (active)
Nc1ncc([N+](=O)[O-])s1	inactive	–
